Among the data in PubChem BioAssay (Tox21) are Potency and outcome values, retold here.

The nature of assay [1]: qHTS assay to test for compound auto fluorescence at 460 nm (blue) in HEK293 cells (AID 720678). The gist of the method:
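Blue-channel (Ex/Em 405/460 nm) intensity measured in HEK293 cultures after overnight compound exposure at 37C; signal expressed relative to triamterene. Cells plated 2,000 per well in 10% dialyzed FBS medium and allowed 4-5 hr to attach.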

Assay [2] can be described thus: qHTS assay to test for compound auto fluorescence at 590 nm (red) in HEK293 cells (AID 720679). Put shortly:
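Red-channel autofluorescence (Ex/Em 540/590 nm; Rose Bengal sodium reference) was measured after overnight 37C, 5% CO2 exposure of attached HEK293 cells, 2,000 per well in medium with 10% dialyzed FBS.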
Background: In qHTS, concentration-response curves come from the screen itself.

Assay [3] can be described thus: qHTS assay to test for compound auto fluorescence at 535 nm (green) in HepG2 cell free culture (AID 720686).
Assay [4] is described as follows: qHTS assay to test for compound auto fluorescence at 460 nm (blue) in HepG2 cells (AID 720687). The gist of the method: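 Blue-channel autofluorescence (Ex/Em 405/460 nm, triamterene-equivalent) was measured after 1 hr compound exposure at 37 C, 5% CO2. Cells were HepG2, plated overnight at 37 C in MEM plus 10% FBS.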
A short description of assay [5]: qHTS assay to identify small molecule antagonists of the glucocorticoid receptor (GR) signaling pathway - cell viability counter screen (AID 720693). Also: nearly all actives have a fitted effect of over 55% in size.
Assay [6] in a line: qHTS assay for identifying genotoxic compounds that show differential cytotoxicity against isogenic chicken DT40 cell lines with known DNA damage response pathways - wild type cell line (AID 743012). Also: nearly all actives have a fitted effect of over 60% in size. Also: potency is read from the fitted curve at half-maximal effect. The gist of the method: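 Viability by ATP luminescence (CellTiter-Glo, 30 min RT) after 40 h compound treatment at 37 C/5% CO2, using 300 parental DNA repair-proficient DT40 cells per well.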

Assay [7] can be described thus: qHTS assay for identifying genotoxic compounds that show differential cytotoxicity against isogenic chicken DT40 cell lines with known DNA damage response pathways - Rev3 mutant cell line (AID 743014). Also: nearly all actives have a fitted effect of over 55% in size.
A short description of assay [8]: qHTS assay to identify small molecule antagonists of the androgen receptor (AR) signaling pathway - cell viability counter screen (AID 743033; also: nearly all actives have a fitted effect of over 45% in size).
A short description of assay [9]: qHTS assay to identify small molecule antagonists of the thyroid receptor (TR) signaling pathway - cell viability counter screen (AID 743064). Also: nearly all actives have a fitted effect of over 50% in size. Put shortly:
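GH3.TRE-Luc cells, 4 h pre-plating; cpd + T3 1 nM final; 37 °C 23.5 h; CellTiter-Fluor 30 min; fluorescence read.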

In assay [10] the test system is thyroid hormone receptor (rat, GH3 cells). The assay can be described thus: qHTS assay to identify small molecule agonists of the thyroid receptor (TR) signaling pathway (AID 743066; calls by dose curve).
A short description of assay [11]: qHTS assay to identify small molecule antagonists of the estrogen receptor alpha (ER-alpha) signaling pathway - cell viability counter screen (AID 743074; calls by dose curve;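 also: HEK293 cells carrying ER-alpha-UAS-bla reporter stimulated with 17beta-estradiol; nearly all actives have a fitted effect of over 45% in size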).
The target of assay [12] is Estrogen receptor (Homo sapiens) (UniProt P03372). The assay can be described thus: qHTS assay to identify small molecule agonists of the estrogen receptor alpha (ER-alpha) signaling pathway (AID 743075; calls by dose curve;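 also: HEK293 GripTite cells with ER-alpha and UAS-driven beta-lactamase reporter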; also: potency is read from the fitted curve at half-maximal effect).
Chain of Estrogen receptor (Homo sapiens) (P03372 whole entry, looked up): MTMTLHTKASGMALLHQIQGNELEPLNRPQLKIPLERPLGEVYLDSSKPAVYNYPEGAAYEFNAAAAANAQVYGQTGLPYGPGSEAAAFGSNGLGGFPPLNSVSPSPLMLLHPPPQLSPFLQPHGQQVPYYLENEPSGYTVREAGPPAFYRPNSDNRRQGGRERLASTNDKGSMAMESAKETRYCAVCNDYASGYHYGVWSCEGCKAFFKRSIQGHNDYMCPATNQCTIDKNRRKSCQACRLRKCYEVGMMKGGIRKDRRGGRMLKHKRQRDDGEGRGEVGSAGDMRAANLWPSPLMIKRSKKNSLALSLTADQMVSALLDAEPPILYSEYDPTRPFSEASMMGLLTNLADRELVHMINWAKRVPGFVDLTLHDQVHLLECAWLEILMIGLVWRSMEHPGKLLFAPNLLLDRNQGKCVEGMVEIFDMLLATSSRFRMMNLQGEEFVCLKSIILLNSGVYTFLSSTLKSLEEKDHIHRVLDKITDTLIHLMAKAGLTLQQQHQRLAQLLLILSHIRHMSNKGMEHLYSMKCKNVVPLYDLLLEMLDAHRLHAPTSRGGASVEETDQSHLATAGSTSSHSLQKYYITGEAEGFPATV
Assay [13] shares this target. The assay is described as follows: qHTS assay to identify small molecule agonists of the estrogen receptor alpha (ER-alpha) signaling pathway using the BG1 cell line (AID 743079). Also: nearly all actives have a fitted effect of over 20% in size. Also: potency is read from the fitted curve at half-maximal effect.
Assay [14] deals with Peroxisome proliferator-activated receptor gamma (Homo sapiens) (UniProt P37231). The assay can be described thus: qHTS assay to identify small molecule agonists of the peroxisome proliferator-activated receptor gamma (PPARg) signaling pathway (AID 743094; active = well fitted activation curve with a large enough effect in the signal ratio in the repeat runs, not every such curve was filed as active; inconclusive = weak or mixed curves, or effect the other way; inactive = no such curve, though single readings can be large or run the other way; the % refers to the signal ratio). Put shortly: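 Agonist activity was taken from a beta-lactamase reporter (FRET substrate, 1 h at room temperature) in HEK293H cells carrying a PPARg UAS-bla construct. Compounds in DMSO were incubated 17 h at 37C after a 5 h cell pre-incubation.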
Chain of Peroxisome proliferator-activated receptor gamma (Homo sapiens) (P37231 whole entry, looked up): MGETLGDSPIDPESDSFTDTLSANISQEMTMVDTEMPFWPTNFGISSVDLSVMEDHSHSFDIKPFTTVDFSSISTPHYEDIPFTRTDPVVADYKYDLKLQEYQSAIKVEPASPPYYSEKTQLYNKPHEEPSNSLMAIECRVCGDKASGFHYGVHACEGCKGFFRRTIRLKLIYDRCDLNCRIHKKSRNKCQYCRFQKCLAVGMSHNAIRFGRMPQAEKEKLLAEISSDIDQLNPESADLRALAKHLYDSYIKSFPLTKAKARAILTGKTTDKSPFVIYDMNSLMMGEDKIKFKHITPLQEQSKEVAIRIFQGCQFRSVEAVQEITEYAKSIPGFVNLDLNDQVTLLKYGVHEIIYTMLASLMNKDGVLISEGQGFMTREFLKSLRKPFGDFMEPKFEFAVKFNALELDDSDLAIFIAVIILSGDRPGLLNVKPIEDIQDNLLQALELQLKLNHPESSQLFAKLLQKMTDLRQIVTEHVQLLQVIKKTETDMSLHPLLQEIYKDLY

In assay [15] the target is Nuclear receptor subfamily 1 group I member 2 (Homo sapiens) (UniProt O75469). The assay can be described thus: CYP3A4 induction through human pregnane X receptor (PXR) by small molecules, qHTS assay (AID 1346984). Also: nearly all actives have a fitted effect of over 40% in size. The gist of the method: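 Read-out is luminescence after One-Glo addition, following a 3 hr, 37C incubation with Luciferin-IPA CYP3A4 substrate (3uM final). Before that, compounds were on DPX-2 cells (HepG2 co-transfected with PXR element plus CYP3A4-promoter luciferase) for 24 hr at 37C.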

For assay [16] the target is unchanged. The assay is described as follows: Human pregnane X receptor (PXR) activation by small molecules, qHTS assay (AID 1346985). Also: nearly all actives have a fitted effect of over 40% in size. The gist of the method: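 DPX-2 cells (HepG2 co-transfected with a PXR response element and a CYP3A4-promoter luciferase construct) were seeded at 2,000 per well, rested 5 hr at 37C, then exposed to DMSO-dissolved compounds for 24 hr. Activation was read as luciferase luminescence.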

Assay [17] can be described thus: qHTS assay for small molecule agonists of the p53 signaling pathway - cell viability (AID 651633; calls by dose curve;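 also: p53RE-bla HCT reporter cells with a stable beta-lactamase p53 reporter; series mostly up to about 83 µM; nearly all actives have a fitted effect of over 30% in size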). Put shortly:
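Viability counter-read: CellTiter-Glo luminescence (30 min, room temperature) in the same p53RE-bla plates. These plates had been exposed to compounds for 16 h at 37 C.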

Assay [18] is described as follows: qHTS assay to test for compound auto fluorescence at 590 nm (red) in HepG2 cells (AID 720674). The gist of the method:
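Red autofluorescence (Ex/Em 540/590 nm, Rose Bengal sodium equivalents) was measured in HepG2 cells, 2,000 per well in MEM plus 10% FBS, plated overnight at 37 C. Readings were taken 1 hr after adding 23 nL compound or DMSO, at 37 C and 5% CO2.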

Calls of active or inactive are those of the source. Unless noted, calls follow the shape of the dose curve; as a rule, active = well fitted curve in the direction sought with a large enough effect in the repeat runs; inconclusive = weak or mixed curves; inactive = no such curve, though single readings can be large; an effect the other way counts as inactive or inconclusive.

Turning to `CCCC(C)C1(CC)C(=O)NC(=O)NC1=O` (centres undefined), the Potency entry in assay [1], in assay [3], in assay [4], in assay [5], in [6] and in assay [7] was “inactive” in each case. The Potency result in assay [8], in assay [9], in [10], in assay [11], in assay [12] and in [13] was “inactive” throughout. For the same molecule, the Potency result in assay [14], in [15] and in [16] was “inactive” in each case. The call in assay [2] was inactive.
For the molecule `NCC[C@H](O)C(=O)N[C@@H]1C[C@H](N)[C@@H](O[C@H]2O[C@H](CN)[C@@H](O)[C@H](O)[C@H]2N)[C@H](O[C@@H]2O[C@H](CO)[C@@H](O)[C@H]2O)[C@H]1O`, the Potency entry in [17], in assay [4], in assay [5], in [6], in assay [7] and in assay [8] was “inactive” each time. Further, the Potency entry in assay [9], in assay [10], in assay [11], in assay [12], in assay [13] and in [14] was “inactive” each time. The Potency entry in assay [15] and in [16] was “inactive” throughout. Moreover, the outcome in assay [18] and in assay [2] was inactive.
As to `CCCCCCCCCC(=O)O[C@H]1CC[C@H]2[C@@H]3CCC4=CC(=O)CC[C@]4(C)[C@H]3CC[C@]12C`, the Potency result in [17], in [1], in assay [3], in [4], in [5] and in assay [6] was “inactive” in each case. Further, the Potency entry in [7], in assay [8], in [10], in assay [11], in assay [14] and in assay [15] was “inactive” each time. In addition, in assay [16], the Potency entry was “inactive”. Also, the outcome in assay [18] and in assay [2] was inactive. For the same molecule, the Potency was 10.7 µM [inconclusive] (active) in assay [12] and 0.335 µM (active) in [13].
Regarding `C=CCN1CC[C@]23c4c5ccc(O)c4O[C@H]2[C@@H](O)C=C[C@H]3[C@H]1C5`, the Potency result in assay [17], in assay [1], in assay [3], in assay [4], in [5] and in [7] was “inactive” in each case. In addition, the Potency result in [9], in assay [10], in [11], in assay [14], in [15] and in [16] was “inactive” in each case. Moreover, the molecule was classed as inactive in assay [2].
As for `CC1(C)[C@H](C=C(Cl)Cl)[C@H]1C(=O)OCc1c(F)c(F)cc(F)c1F`, the Potency entry in assay [17], in [1], in assay [3], in [4], in [5] and in assay [6] was “inactive” throughout. Moreover, the Potency entry in assay [8], in assay [10], in assay [11], in assay [12], in assay [13] and in [15] was “inactive” in each case. In addition, the Potency result in assay [16] was “inactive”. Also, the result in [18] was inactive.
`O[C@H]1[C@H]2[C@H](O)CCCN2C[C@H]1O`: the Potency entry in assay [17], in assay [1], in [3], in [4], in [5] and in assay [6] was “inactive” each time. The Potency result in [9], in assay [10], in assay [11], in assay [12], in assay [13] and in [14] was “inactive” each time. In addition, the Potency entry in assay [15] and in [16] was “inactive” throughout. In addition, the call in [2] was inactive.
For the molecule `Clc1ccc2c(c1)C(c1ccccc1)=NCc1nncn1-2`, the outcome in assay [18] and in assay [2] was inactive. For the same molecule, the Potency result in [1], in [5], in assay [6], in assay [9], in [10] and in assay [11] was “inactive” throughout. In addition, the Potency result in [12], in assay [13], in [14], in [15] and in [16] was “inactive” each time.
Regarding `C[C@]12C=CC(=O)C=C1CC[C@@H]1[C@@H]2CC[C@]2(C)OC(=O)CC[C@@H]12`, the Potency result in assay [17], in assay [1], in assay [3], in [4], in assay [5] and in [7] was “inactive” each time. Further, the Potency entry in assay [8], in [10], in assay [11], in assay [14], in assay [15] and in assay [16] was “inactive” each time. Besides, the outcome in [18] and in [2] was inactive. Moreover, the Potency is 21.3 µM [inconclusive] (active) in [12] and 5.31 µM (active) in assay [13].
In the case of `CCC1(CC)C(=O)NC(=O)N(C)C1=O`, the Potency entry in [17], in assay [3], in assay [4], in [7], in assay [8] and in assay [9] was “inactive” each time. Also, the Potency result in assay [10], in [11], in assay [12], in assay [13], in [14] and in assay [15] was “inactive” in each case. Further, in assay [16], the Potency entry is “inactive”. Besides, the molecule was called inactive in assay [2].
In the case of `CC(Cc1ccccc1)NC=O` (centres undefined), the Potency result in [17], in assay [3], in [4], in [5], in assay [6] and in assay [7] was “inactive” each time. Moreover, the Potency result in [8], in assay [9], in assay [10], in [11], in assay [14] and in assay [15] was “inactive” throughout. Also, the Potency entry in [16] was “inactive”. In addition, the call in assay [18] and in [2] was inactive.
Turning to `CC(=O)O[C@H]1CC[C@H]2[C@@H]3CCC4=CC(=O)CCC4=C3C=C[C@]12C`, the Potency entry in [17], in assay [1], in [3], in assay [4], in [8] and in assay [9] was “inactive” in each case. Further, the Potency result in assay [10], in assay [14], in assay [15] and in assay [16] was “inactive” in each case. Also, the call in assay [18] and in [2] was inactive. The Potency in assay [6] was 23.7 µM (active); in assay [12], 2.68 µM [inconclusive] (active); in [13], 0.531 µM (active).
In the case of `O=C(C[C@@H]1NCCC[C@H]1O)Cn1cnc2cc(Br)c(Cl)cc2c1=O`, the Potency result in assay [17], in assay [1], in assay [3], in assay [4], in assay [5] and in assay [6] was “inactive” each time. Also, the Potency entry in assay [7], in assay [8], in [10], in [11], in assay [12] and in [13] was “inactive” in each case. In addition, the Potency entry in [15] and in assay [16] was “inactive” throughout. In addition, the molecule was classed as inactive in assay [18] and in assay [2].
`[S]=[Sb](=[S])[S][Sb](=[S])=[S]`: the Potency result in assay [17], in [4], in assay [5], in [8], in assay [9] and in assay [10] was “inactive” in each case. Also, the Potency entry in assay [11], in [12], in assay [13], in [14], in assay [15] and in assay [16] was “inactive” in each case. The outcome in assay [18] and in assay [2] was inactive.
For `C=CCC1(C(C)CCC)C(=O)N=C(S)NC1=O` (centres undefined), the Potency result in [17], in assay [1], in [3], in assay [4], in assay [6] and in assay [7] was “inactive” throughout. For the same molecule, the Potency entry in assay [8], in [9], in assay [10], in assay [11], in [12] and in assay [13] was “inactive” in each case. The Potency entry in assay [14] was “inactive”. The result in [18] and in assay [2] was inactive.
